Data published in PubChem BioAssay (EPA / NIEHS).
Active and inactive are the calls of the source. Rule for the calls: active = hit-call score of the fitted dose curve at least 0.9, where 1 is the maximum; inactive = score below 0.9.

How the values were obtained:
[1] = read-out: Human Leukocyte Antigen - DR isotype (HLADR), HLA-DRA (gene 3122); test: BSK_BE3C_HLADR: BioMAP Diversity Plus: BE3C Assay for Human Leukocyte Antigen - DR isotype (HLADR) Biomarker Activity (AID 2283032); details: primary human bronchial epithelial cells; actives raise or lower the signal
Method in brief: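 Signal came from an ELISA for HLA-DR in human bronchial epithelial primary cells harvested 24 h after treatment; gain- and loss-of-signal fitting used DMSO controls as reference.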

[2] = read-out: Vascular cell adhesion molecule 1 (VCAM1), VCAM1 (gene 7412); test: BSK_4H_VCAM1: BioMAP Diversity Plus: 4H Assay for Vascular cell adhesion molecule 1 (VCAM1) Biomarker Activity (AID 2283033); details: primary human endothelial cells (HUVEC); actives raise or lower the signal
Method in brief: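 Endpoint derived from bidirectional fitting against DMSO controls of VCAM-1 ELISA signal in umbilical vein endothelial cells sampled at 24 h following treatment.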

[3] = read-out: Interferon-gamma inducible Protein 10 (IP10), CXCL10 (gene 3627); test: BSK_BE3C_IP10: BioMAP Diversity Plus: BE3C Assay for Interferon-gamma inducible Protein 10 (IP10) Biomarker Activity (AID 2283034); details: primary human bronchial epithelial cells; actives raise or lower the signal
Method in brief: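 Using primary human bronchial epithelial cultures, the assay captures IP-10 by ELISA one day (24 h) after exposure. Parallel SRB staining of total protein flags overt cytotoxicity. Fits run bidirectionally relative to DMSO.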

[4] = read-out: Monokine induced gamma interferon (MIG), CXCL9 (gene 4283); test: BSK_BE3C_MIG: BioMAP Diversity Plus: BE3C Assay for Monokine induced gamma interferon (MIG) Biomarker Activity (AID 2283035); details: primary human bronchial epithelial cells; actives raise or lower the signal
Method in brief: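 ELISA read-out of MIG in human lung bronchial epithelial primary cultures, 24 h post-dosing. Bidirectional curve fit vs DMSO baseline.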

[5] = read-out: Transforming growth factor beta 1 (TGFb1), TGFB1 (gene 7040); test: BSK_BE3C_TGFb1: BioMAP Diversity Plus: BE3C Assay for Transforming growth factor beta 1 (TGFb1) Biomarker Activity (AID 2283036); details: primary human bronchial epithelial cells; actives raise or lower the signal
Method in brief: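 In this human primary bronchial epithelial system, an ELISA quantified TGF-b1 one day after dosing. Endpoint changes in either direction were fitted relative to DMSO.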

[6] = read-out: Plasminogen activator inhibitor-1 (PAI1), SERPINE1 (gene 5054); test: BSK_BE3C_PAI1: BioMAP Diversity Plus: BE3C Assay for Plasminogen activator inhibitor-1 (PAI1) Biomarker Activity (AID 2283037); details: primary human bronchial epithelial cells; actives raise or lower the signal
Method in brief: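 PAI-1 biomarker levels in treated human bronchial epithelial cells are determined by ELISA at 24 h. Both increases and decreases relative to DMSO are fitted.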

[7] = read-out: Urokinase-type plasminogen activator receptor (uPAR), PLAUR (gene 5329); test: BSK_BE3C_uPAR: BioMAP Diversity Plus: BE3C Assay for Urokinase-type plasminogen activator receptor (uPAR) Biomarker Activity (AID 2283039); details: primary human bronchial epithelial cells; actives raise or lower the signal
Method in brief: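 A uPAR ELISA serves as the readout, taken 24 h after treating primary human bronchial epithelial cells. Responses in either direction are fitted against DMSO, which defines baseline activity.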

[8] = read-out: Interleukin-6 (IL6), IL6 (gene 3569); test: BSK_CASM3C_IL6: BioMAP Diversity Plus: CASM3C Assay for Interleukin-6 (IL6) Biomarker Activity for (AID 2283040); details: primary human coronary artery smooth muscle cells; actives raise or lower the signal
[9] = read-out: Tissue plasminogen activator (tPA), PLAT (gene 5327); test: BSK_BE3C_tPA: BioMAP Diversity Plus: BE3C Assay for Tissue plasminogen activator (tPA) Biomarker Activity (AID 2283041); details: primary human bronchial epithelial cells; actives raise or lower the signal
Method in brief: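 Bidirectional curve fitting relative to DMSO defined activity, with tPA detected by ELISA in chemically treated human bronchial epithelial primary cells at 24 hours.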

[10] = read-out: Interleukin-8 (IL8), CXCL8 (gene 3576); test: BSK_CASM3C_IL8: BioMAP Diversity Plus: CASM3C Assay for Interleukin-8 (IL8) Biomarker Activity (AID 2283042); details: primary human coronary artery smooth muscle cells; actives raise or lower the signal;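 note: IL-8 protein level quantified by ELISA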
[11] = read-out: Human Leukocyte Antigen - DR isotype (HLADR), HLA-DRA (gene 3122); test: BSK_CASM3C_HLADR: BioMAP Diversity Plus: CASM3C Assay for Human Leukocyte Antigen - DR isotype (HLADR) Biomarker Activity (AID 2283043); details: primary human coronary artery smooth muscle cells; actives raise or lower the signal;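 note: cell-surface HLA-DR protein level quantified by ELISA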
[12] = read-out: Macrophage colony-stimulating factor (MCSF), CSF1 (gene 1435); test: BSK_CASM3C_MCSF: BioMAP Diversity Plus: CASM3C Assay for Macrophage colony-stimulating factor (MCSF) Biomarker Activity (AID 2283044); details: primary human coronary artery smooth muscle cells; actives raise or lower the signal;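 note: M-CSF protein amount quantified by ELISA after 24 h exposure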
[13] = read-out: Low-density lipoprotein receptor (LDLR), LDLR (gene 3949); test: BSK_CASM3C_LDLR: BioMAP Diversity Plus: CASM3C Assay for Low-density lipoprotein receptor (LDLR) Biomarker Activity (AID 2283045); details: primary human coronary artery smooth muscle cells; actives raise or lower the signal;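 note: LDLR protein level on the cell surface quantified by ELISA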
[14] = read-out: Monocyte Chemoattractant Protein-1 (MCP1), CCL2 (gene 6347); test: BSK_CASM3C_MCP1: BioMAP Diversity Plus: CASM3C Assay for Monocyte Chemoattractant Protein-1 (MCP1) Biomarker Activity (AID 2283046); details: primary human coronary artery smooth muscle cells; actives raise or lower the signal;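 note: MCP-1 level quantified by ELISA 24 h after dosing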
[15] = BSK_CASM3C_Proliferation: Cell Proliferation Assessment in the BioMAP Diversity Plus: CASM3C Assay (AID 2283047); details: primary human coronary artery smooth muscle cells;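 note: sulforhodamine B total protein stain as relative cell number at 560 nm; sub-confluent cells exposed 48 h before staining; fitted both ways against DMSO so gain or loss of cell number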
[16] = read-out: Monokine induced gamma interferon (MIG), CXCL9 (gene 4283); test: BSK_CASM3C_MIG: BioMAP Diversity Plus: CASM3C Assay for Monokine induced gamma interferon (MIG) Biomarker Activity (AID 2283048); details: primary human coronary artery smooth muscle cells; actives raise or lower the signal;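 note: MIG protein level measured by ELISA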
[17] = read-out: serum amyloid A (SAA), SAA1 (gene 6288); test: BSK_CASM3C_SAA: BioMAP Diversity Plus: CASM3C Assay for serum amyloid A (SAA) Biomarker Activity (AID 2283049); details: primary human coronary artery smooth muscle cells; actives raise or lower the signal;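 note: SAA protein level quantified by ELISA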
[18] = BSK_CASM3C_SRB: Viability Assessment in the BioMAP Diversity Plus: CASM3C Assay (AID 2283050); details: primary human coronary artery smooth muscle cells;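 note: cells exposed to compound for 24 h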
[19] = read-out: Thrombomodulin, THBD (gene 7056); test: BSK_CASM3C_Thrombomodulin: BioMAP Diversity Plus: CASM3C Assay for Thrombomodulin Biomarker Activity (AID 2283051); details: primary human coronary artery smooth muscle cells; actives raise or lower the signal;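 note: thrombomodulin protein level measured by ELISA 24 h after dosing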
[20] = read-out: urokinase plasminogen activator (uPA), PLAU (gene 5328); test: BSK_BE3C_uPA: BioMAP Diversity Plus: BE3C Assay for urokinase plasminogen activator (uPA) Biomarker Activity (AID 2283038); details: primary human bronchial epithelial cells; actives raise or lower the signal
Method in brief: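 Primary human bronchial epithelial cells, uPA measured by ELISA 24 h after dosing. Bidirectional change relative to DMSO; cytotoxicity checked in parallel cultures by sulforhodamine B total-protein staining.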

Measured: AC50

COc1ccc(OC)c(N=Nc2c(O)ccc3ccccc23)c1
active: [1] 3.41 µM | [2] 20 µM | [3] 6.72 µM | [7] 5.41 µM | [12] 0.0186 µM | [13] 0.119 µM | [15] 33.6 µM | [18] 20 µM
not listed: [20]
inactive: all other assays above

Oc1c(Cl)cc(Cl)c(Cl)c1Cc1c(O)c(Cl)cc(Cl)c1Cl
active: [1] 0.634 µM | [2] 12.8 µM | [3] 8.17 µM | [4] 8.39 µM | [6] 3.97 µM | [7] 20 µM | [8] 7.83 µM | [11] 2.28 µM | [12] 8.79 µM | [14] 30.7 µM | [15] 5.37 µM | [16] 19.8 µM | [17] 3.97 µM | [18] 7.17 µM
inactive: [5] | [9] | [10] | [13] | [19]

CC1(C)C2=CCCC(C)(C)[C@]23CC[C@H]1C3
active: [1] 20 µM | [3] 20 µM | [5] 20 µM | [8] 30.2 µM | [9] 31.5 µM | [11] 20 µM | [12] 32.7 µM | [13] 34.6 µM | [14] 31.3 µM | [15] 30.7 µM | [17] 20 µM | [18] 31.1 µM
inactive: [2] | [4] | [6] | [7] | [10] | [16] | [19]

CCC(C)c1cc([N+](=O)[O-])cc([N+](=O)[O-])c1OC(=O)OC(C)C (configuration not stated)
active: [1] 15.3 µM | [2] 8.04 µM | [3] 11 µM | [4] 33 µM | [5] 13.6 µM | [6] 20 µM | [20] 33.7 µM | [7] 35 µM | [8] 34.1 µM | [9] 13.6 µM | [10] 4.74 µM | [11] 13.7 µM | [12] 32.7 µM | [13] 31.8 µM | [14] 32.3 µM | [15] 29.7 µM | [16] 30.7 µM | [17] 34.1 µM | [18] 25.8 µM | [19] 36.8 µM

O=C1c2ccccc2C(=O)c2c(O)ccc(O)c21
active: [11] 4.94 µM | [15] 15 µM
not listed: [20]
inactive: all other assays above

CCCCN(CCCC)C(=O)N(CCCC)CCCC
inactive: [19]
active: [1] 12.5 µM | [2] 23.7 µM | [3] 9.08 µM | [4] 20 µM | [5] 5.38 µM | [6] 9.25 µM | [7] 7.37 µM | [8] 20 µM | [9] 6.94 µM | [10] 20 µM | [11] 12.5 µM | [12] 17.4 µM | [13] 20 µM | [14] 20 µM | [15] 10.4 µM | [16] 20 µM | [17] 10.8 µM | [18] 13.9 µM

c1ccc(CCc2ccccc2)cc1
active: [1] 30.3 µM | [2] 35.9 µM | [3] 29.7 µM | [5] 27.8 µM | [6] 29.3 µM | [7] 20 µM | [8] 26.8 µM | [9] 30.6 µM | [11] 29 µM | [12] 29.5 µM | [13] 30.6 µM | [14] 33.1 µM | [17] 26.4 µM | [18] 29.1 µM
inactive: [4] | [10] | [15] | [16] | [19]

CCCCCC(C=O)=Cc1ccccc1
active: [1] 33.1 µM | [2] 30.5 µM | [3] 30.6 µM | [8] 32 µM | [11] 31 µM | [12] 31.9 µM | [14] 27.5 µM | [15] 30.1 µM | [18] 33.5 µM
not listed: [20]
inactive: all other assays above

CCCCOC(=O)CCCCCCCC(=O)OCCCC
not listed: [20]
inactive: all other assays above

CCN(CC)C(=O)N(CC)CC
inactive: all assays above

CN(C)C(=S)SC(=S)N(C)C
active: [1] 13.7 µM | [2] 26.9 µM | [3] 34.7 µM | [4] 34.9 µM | [20] 19.9 µM | [7] 31.7 µM | [11] 19.9 µM | [15] 19.9 µM | [16] 19.9 µM | [19] 4.02 µM
inactive: all other assays above

CS(=O)(=O)OCCCCOS(C)(=O)=O
inactive: all assays above
